experiment: growth of efflux-deficient E. coli DRC39 – strain DRC39, OD650, 48 h, E. coli filamentation inducers, primary screen (AID 1179);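 note: screen aims at cell division blockers that make cells filament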; conditions: E. coli DRC39 delta-acrAB growth, higher = more signal, called active from +8 up or from −8 down

z-score, inactive:
COC(=O)[C@H](Cc1ccc(O)cc1)N[C@@H](/C=C/C1CC1)[C@H](O)Cc1ccccc1 -0.571
COc1ccc(CCNC(=O)[C@@H]2c3ccccc3C(=O)N(Cc3ccccc3OC)[C@H]2c2ccc(CO)cc2)cc1 0.258
COc1ccc(C(=O)Nc2cccc(CN3C(=O)[C@]4(O[C@H](CC(=O)N5Cc6ccccc6C[C@H]5CO)[C@@H]([Si](C)(C)c5ccc(OC)cc5)[C@@H]4C)c4ccccc43)c2)cc1 0.0565
C=CCN1Cc2ccccc2[C@H]2OC(c3ccc(OCCCO)cc3)=N[C@@]2(CCS(=O)(=O)c2ccccc2)C1=O -0.342
C=CCOC(=O)[C@H]1[C@@H]2C(=O)O[C@@H](c3ccccc3)[C@@H](c3ccccc3)N2[C@@H](c2ccc(OCCOC(=O)[C@H]3C[C@H]4C(=O)N[C@@H](CC(C)C)C(=O)N4[C@H]3c3ccc(O)cc3)cc2)[C@]12C(=O)Nc1ccccc12 1.02
CC1CC/C=C\[C@H]2OC34C=CCN(Cn5nnc6ccccc65)C(=O)[C@H]3N(CCCCCCO)C(=O)[C@@H]4C2C(=O)O1 (stereo not given in full) 0.703
[N-]=[N+]=Nc1ccccc1C[C@@]1(C(=O)NCc2ccccc2)N=C(c2ccc(OCCCO)cc2)O[C@@H]1c1ccccc1N=[N+]=[N-] -0.289
Cc1ccc(S[C@]2(C(=O)NCCCN(C)C)CC(=O)N(C3Cc4ccccc4C3)[C@@H]2c2ccc(CO)cc2I)cc1 -0.623
CC(C)N1C(=O)c2ccccc2[C@](C)(C(=O)NCC(F)(F)F)[C@@H]1c1ccc(CO)cc1 -0.0513
CN(C)CCCC[C@@H]1NC(=O)[C@H]2C[C@@H](C(=O)O)[C@@H](c3ccc(O)cc3)N2C1=O -0.454
O=C1[C@@H]2[C@@H](CC(COc3ccccc3)=C([C@H](O)CCc3ccccc3)[C@@H]2CO)C(=O)N1Cc1ccccc1 0.203
C=C(CCCC)/C(=C/C[C@H](OC(=O)c1ccncc1)c1ccccc1OCCO)c1cc(C(=O)OC)ccc1OC 0.0401
CC(C)NC(=O)[C@@]1(C)c2ccccc2C(=O)N(Cc2ccccc2)[C@H]1c1ccc(CO)cc1 0.988
COc1ccc(C#Cc2ccc3c(c2)[C@]2(C(=O)N3)[C@H](C(=O)O)[C@H]3C(=O)O[C@H](c4ccccc4)[C@H](c4ccccc4)N3[C@@H]2c2ccccc2OCCO)cc1 -0.183
CCCCCCc1nc(Cc2cc(OC)c(OC)c(OC)c2)cc2c1[Si](C(C)C)(C(C)C)O[C@H]2c1ccccc1 -0.585
O=C1C[C@@](C(=O)NCc2ccccc2)(c2ccc([N+](=O)[O-])cc2)[C@@H](c2ccc(CO)cc2)N1C1CCCCC1 1.46
O=C(NCc1ccccc1)[C@@H]1c2ccccc2C(=O)N(Cc2cc(C(F)(F)F)cc(C(F)(F)F)c2)[C@H]1c1ccc(CO)cc1 0.0181
COc1ccc([Si](C)(C)[C@@H]2[C@@H](CC(=O)N(CCO)Cc3ccccc3)O[C@]3(C(=O)N(Cc4ccc(I)cc4)c4ccccc43)[C@H]2C)cc1 -0.699
COCCn1c(C(=O)N(C)C)cc2c1C[C@H]1CN(C(=O)c3ccccc3)[C@@](Cc3ccc(OC)cc3)(C(=O)OC)[C@@H]21 -0.289
O=C1C2C=CC(C(O)c3cccs3)N(Nc3ccc([N+](=O)[O-])cc3)C2C(=O)N1c1ccccc1 (stereo not given) -0.0047
O=C1O[C@@H](c2ccccc2)[C@@H](c2ccccc2)N2[C@@H](c3ccc(OCCO)cc3)[C@]3(C(=O)Nc4ccc(C#CC5(O)CCCCCC5)cc43)[C@@H](C(=O)Nc3nc4ccccc4s3)[C@H]12 0.261
CC(C)[Si](C#CCCc1ccccc1)(O[C@H](c1ccccc1)c1cn(Cc2ccccc2)nn1)C(C)C 0.451
COCCOC(=O)N1C(=O)[C@@]2(c3cc(C#CC4(O)CCCCCC4)ccc31)[C@H](c1ccc(O)cc1)N1[C@H](c3ccccc3)[C@H](c3ccccc3)OC(=O)[C@H]1[C@@H]2C(=O)N1CCCCCCC1 0.625
CN1C(=O)C2C(C3CC3)C=C3CN(Cc4cccc(Cl)c4)[C@@H]([C@@H](O)Cc4ccccc4)C3C2C1=O (stereo not given in full) 0.588
C=CCC(OC(C)=O)[C@@H]1[C@@H](N(Cc2ccc(-c3ccccc3)cc2)C(=O)c2cccc3ccccc23)c2cc(OCCCO)ccc2N1C(=O)Cc1ccc(OC)cc1 (stereo not given in full) -0.288
O=C1NC(=O)C2C1C=CC(C(O)c1ccc([N+](=O)[O-])cc1)N2Nc1ccccn1 (stereo not given) -0.372
CCCCC(O)C1C=CC2C(=O)N(c3ccccc3)C(=O)C2N1Nc1ccccc1 (stereo not given) 0.483
COCCOC(=O)N1C(=O)[C@@]2(c3cc(C#Cc4ccc(OC)cc4)ccc31)[C@H](c1ccc(OCCO)cc1)N1[C@H](c3ccccc3)[C@H](c3ccccc3)OC(=O)[C@H]1[C@@H]2C(=O)NC[C@H](O)c1ccccc1 -0.189
O=C1O[C@H](c2ccccc2)[C@H](c2ccccc2)N2[C@H]1[C@@H](C(=O)N1CCN(c3ncccn3)CC1)[C@]1(C(=O)Nc3ccc(C#CCCO)cc31)[C@H]2c1ccc(O)cc1 -0.395
O=C1C[C@@](C(=O)O)(c2ccc([N+](=O)[O-])cc2)[C@@H](c2ccc(CO)cc2)N1C1CCCCC1 -0.199
CN(C)CCCNC(=O)[C@@]1(C)c2ccccc2C(=O)N(Cc2ccc(OC(F)(F)F)cc2)[C@H]1c1ccc(CO)cc1 -1.26
COCCOC(=O)N1C(=O)[C@@]2(c3cc(C#CCCO)ccc31)[C@H](c1ccc(OCCO)cc1)N1[C@H](c3ccccc3)[C@H](c3ccccc3)OC(=O)[C@H]1[C@@H]2C(=O)N1CCCCCCC1 -0.457
C#CCN1[C@@H](Cc2ccccc2)C(=O)O[C@H](Cc2ccccc2)[C@@H]1/C=C/C1CC1 1.06
CC(C)C[C@@H]1NC(=O)[C@@H]2C[C@H](C(=O)NCCCCCCNC(=O)CS)[C@H](c3cccc(OCCO)c3)N2C1=O -0.881
CCCCCC1=C2CNC(CC(C)C)(C(=O)OC)C=C2C(C)C1=O (stereo not given) 0.501

Reference: PubChem BioAssay
